PubChem BioAssay (NCATS)
Values joined by “and” are separate entries in the source; they are usually repeats but may differ in a detail not shown here. Equal entries are not always repeated. Results filed as inconclusive are left out. Active and inactive are the calls of the source. Calls follow the shape of the dose curve; as a rule, active = well fitted inhibition curve with a large enough effect; inconclusive = small, poorly fitted or top-dose-only effect; inactive = flat fitted curve, though single readings scatter.

Tests used:
CRL-7250 = normal cell line; experiment: Cytotoxic Profiling of Annotated Libraries Using Quantitative High-Throughput Screening (AID 1296008); settings: Five cell lines viability, CellTiter-Glo ATP luminescence, 48-72 h; max response: stronger effect = lower value; as to max response: % is scaled to controls: 0 for no effect and ±100 for the full control effect
Outline: (§1)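 Cytotoxicity was measured as CellTiter-Glo ATP luminescence, read after 10 min at room temperature. Compound treatment of the cells lasted 48 or 72 hr at 37 degrees Celsius in a qHTS format.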

HEK293 = experiment: as above; settings: Five cell lines viability, CellTiter-Glo ATP luminescence, 48-72 h; max response: stronger effect = lower value
Outline: as §1

HaCat = experiment: as above; settings: Five cell lines viability, CellTiter-Glo ATP luminescence, 48-72 h; max response: stronger effect = lower value
Outline: as §1

KB-3-1 = experiment: as above; settings: Five cell lines viability, CellTiter-Glo ATP luminescence, 48-72 h; max response: stronger effect = lower value
Outline: as §1

NIH3T3 = experiment: as above; settings: Five cell lines viability, CellTiter-Glo ATP luminescence, 48-72 h; max response: stronger effect = lower value
Outline: as §1

SC27B = experiment: qHTS profiling for inhibitors of Plasmodium falciparum proliferation (AID 504749); settings: P. falciparum in erythrocytes, SYBR Green DNA, 72 h; series mostly up to 28.7 µM
Outline: (§2)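 In a 72 h erythrocytic culture (37 C, humidified, 5% CO2) at 2.5% hematocrit and 0.3% starting parasitemia, compounds were tested; SYBR Green I in detergent lysis buffer stained parasite DNA overnight.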

TAB109 = experiment: as above; settings: P. falciparum in erythrocytes, SYBR Green DNA, 72 h; series mostly up to 28.7 µM
Outline: as §2

TAB113 = experiment: as above; settings: P. falciparum in erythrocytes, SYBR Green DNA, 72 h; series mostly up to 28.7 µM
Outline: as §2

TAB165 = experiment: as above; settings: P. falciparum in erythrocytes, SYBR Green DNA, 72 h; series mostly up to 28.7 µM
Outline: as §2

W2 = experiment: as above; settings: P. falciparum in erythrocytes, SYBR Green DNA, 72 h; series mostly up to 28.7 µM
Outline: as §2
Also: nearly all actives have a fitted effect of over 60% in size.
Potency is read from the fitted curve at half-maximal effect.

COC(=O)[C@@H]1[C@H]2C[C@H]3c4[nH]c5ccccc5c4CCN3C[C@@H]2CC[C@@H]1O
inactive: outcome (CRL-7250) | max response (HEK293) -10.9% and -9.65% | max response (HaCat) 0.769% | outcome (HaCat) | max response (KB-3-1) -4.37% and 9.99% | max response (NIH3T3) -5.76% | outcome (NIH3T3)

Cc1c(NC(=O)c2ccc(C(C)(C)C)cc2)cccc1-c1cn(C)c(=O)c(Nc2ccc(C(=O)N3CCOCC3)cc2)n1
active: Potency (HEK293) 11.8 µM
inactive: max response (CRL-7250) 2.1% | outcome (CRL-7250) | max response (HaCat) -8.79% | max response (KB-3-1) 3.17% and -18.9% | max response (NIH3T3) -19.5% and -5.9%

COc1ccc2cc(-c3nc(-c4ccc(S(C)=O)cc4)[nH]c3-c3ccncc3)ccc2c1 (centres undefined)
inactive: max response (CRL-7250) -4.22% | outcome (CRL-7250) | max response (HaCat) -7.74% | outcome (HaCat) | max response (KB-3-1) 4.38% | max response (NIH3T3) 3.08%

CCN(CC)CCNC(=O)c1ccc(N)cc1
inactive: Potency (SC27B) | outcome (TAB109) | Potency (TAB113) | Potency (TAB165) | Potency (W2) | outcome (CRL-7250) | outcome (HEK293) | max response (HaCat) 0.0096% | outcome (HaCat) inactive; activator | max response (KB-3-1) -16.7% | outcome (KB-3-1) | outcome (NIH3T3)

CCN1CCC[C@H]1CNC(=O)c1cc(S(N)(=O)=O)ccc1OC
inactive: Potency (SC27B) | outcome (TAB109) | Potency (TAB113) | Potency (TAB165) | Potency (W2) | max response (CRL-7250) -0.0938% and -2.14% | outcome (HEK293) | max response (HaCat) -3.98% | outcome (HaCat) | max response (KB-3-1) -2.45% | outcome (KB-3-1) | max response (NIH3T3) 0.0033% and 0.419%

Cc1ccccc1C(C(=O)NC1CCCCC1)N(C(=O)Cn1ccnc1C)c1cccc(F)c1 (centres undefined)
inactive: max response (CRL-7250) -5.16% | outcome (CRL-7250) | max response (HEK293) -0.939% | outcome (HaCat) | max response (KB-3-1) 1.35% and 1.14% | max response (NIH3T3) -2.46% and -16.9%

O=C(O)CCc1nc(-c2ccccc2)c(-c2ccccc2)o1
inactive: max response (CRL-7250) -11.7% and 0.986% | max response (HEK293) -15.1% and -1.16% | max response (HaCat) -18.5% | outcome (HaCat) | max response (KB-3-1) -6.48% | outcome (KB-3-1) | max response (NIH3T3) 3.82% | outcome (NIH3T3)

O=C(O)Cc1cccc2ccccc12
inactive: Potency (SC27B) | outcome (TAB109) | Potency (TAB113) | Potency (TAB165) | Potency (W2) | outcome (CRL-7250) | max response (HEK293) 0.788% and 3.55% | max response (HaCat) -10.3% | outcome (HaCat) | max response (KB-3-1) 13.8% and -7.33% | max response (NIH3T3) -0.562% and 0.69%

CNC(=O)c1ccc2cc(C3(O)CCn4cncc43)ccc2c1 (centres undefined)
inactive: max response (CRL-7250) -2.53% and -8.91% | max response (HEK293) -5.04% and 1.96% | max response (HaCat) 0.87% | outcome (HaCat) | max response (KB-3-1) -2.71% | outcome (KB-3-1) | max response (NIH3T3) 3.68% and 1.07%

COc1cc2nc(-c3ccc(N4CCN(C)CC4)cc3)nc(NCCN3CCOCC3)c2cc1OC
active: Potency (CRL-7250) 1.66 µM | Potency (HEK293) 5.8 µM | Potency (HaCat) 0.935 µM | Potency (KB-3-1) 0.0662 µM

CN(C)CCC(c1ccccc1)c1ccccn1 (centres undefined)
inactive: Potency (SC27B) | Potency (TAB113) | Potency (TAB165) | max response (CRL-7250) -4.39% | max response (HEK293) -3.33% | outcome (HEK293) | outcome (HaCat) | max response (KB-3-1) -8.17% and 1.69% | max response (NIH3T3) -1.68% | outcome (NIH3T3)
active: Potency (W2) 4.26 µM

O=C(NCc1ccncc1)C12C[C@H]3C[C@@H](C1)CC(c1ccc(Cl)cc1)(C3)C2
inactive: max response (CRL-7250) -10.8%
active: Potency (HEK293) 10.5 µM

C[C@@H](O)[C@H]1C(=O)N2C(C(=O)O)=C(S[C@@H]3CN[C@H](C(=O)N(C)C)C3)[C@H](C)[C@H]12
inactive: Potency (SC27B) | outcome (TAB109) | Potency (TAB113) | Potency (TAB165) | Potency (W2) | max response (CRL-7250) 3.74% | outcome (CRL-7250) | outcome (HEK293) | max response (HaCat) -2.71% | outcome (HaCat) | max response (KB-3-1) -4.18% | max response (NIH3T3) -2.02% and 0.837%

CC(C)(C)c1cc(C(=O)O)c(NC(=O)Nc2ccc3[nH]ncc3c2)s1
inactive: max response (CRL-7250) -5.25% and -2.72% | max response (HEK293) -1.74% and 1.5% | max response (HaCat) -3.43% | outcome (HaCat) | max response (KB-3-1) -9% | outcome (KB-3-1) | max response (NIH3T3) -6.15% | outcome (NIH3T3)

CC(C)C(=O)Oc1ccc(CO)cc1[C@H](CCN(C(C)C)C(C)C)c1ccccc1
inactive: max response (CRL-7250) -3.71% and 3.58% | max response (HEK293) -22.5% and -1.3% | max response (HaCat) -23.8% | outcome (HaCat) | max response (KB-3-1) -1.04% and 2.37% | max response (NIH3T3) -3.14% | outcome (NIH3T3)
